Among all 360,000 compounds or so, about 9,100 (2.5%) were called active. Another 4% or so got no clear call; they are omitted. Only a selection was taken, and actives are over-represented in it overall. Values without a mark were called inactive. Cut-off read from the data, not from the text of the source: active = max response below about -50%; inconclusive = no clear call, values can overlap the other calls; inactive = above that.
These compounds were tested against D(3) dopamine receptor (Homo sapiens) (UniProt P35462) (assay: qHTS of D3 Dopamine Receptor Antagonist: qHTS). Settings: D3R cells, DiscoveRx beta-arrestin luminescence, antagonist mode; stronger effect = lower value.
Procedure, shortened: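 Cells expressing the human receptor were seeded at 1500 cells/well, incubated overnight at 37 degrees C in 5% CO2, then exposed to library compounds with dopamine controls for 90 minutes at 37 degrees C before luminescent detection.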
% is set by controls: 0 for no effect and ±100 for the full control effect.

Chain of D(3) dopamine receptor (Homo sapiens) (P35462 whole entry, looked up): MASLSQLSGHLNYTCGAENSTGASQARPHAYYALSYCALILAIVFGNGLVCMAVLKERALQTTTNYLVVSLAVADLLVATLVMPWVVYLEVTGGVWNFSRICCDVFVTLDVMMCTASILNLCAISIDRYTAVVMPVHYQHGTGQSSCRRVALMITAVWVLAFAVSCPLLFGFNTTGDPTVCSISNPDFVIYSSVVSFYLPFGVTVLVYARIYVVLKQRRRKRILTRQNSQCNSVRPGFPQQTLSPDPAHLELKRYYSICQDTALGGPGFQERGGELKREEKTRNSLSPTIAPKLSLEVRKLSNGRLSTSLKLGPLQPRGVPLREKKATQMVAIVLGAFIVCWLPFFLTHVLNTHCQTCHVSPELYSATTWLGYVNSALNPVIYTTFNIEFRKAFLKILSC

Point of comparison: `COc1cc2nnn(-c3ccncc3)c2cc1OC`, max response, negative = inhibition 28%. Against it:
- COc1ccc(NC(=O)c2sc(=O)n(Cc3ccc(S(=O)(=O)N(C)C)cc3)c2C)cc1 — lower, 14.5%
- CCCCCCNS(=O)(=O)c1ccccc1Br — lower, 0%
- CC1(C)CC(=O)C=C(NCCCNC2CCCCC2)C1 — lower, 1.63%
- CCCC(=O)N1CCC1(C)C(=O)NS(=O)(=O)c1ccc(Cl)cc1 (configuration not stated) — lower, 3.58%
- c1ccc2c(c1)nnn2-c1ccncc1 — lower, -16.5%
- COC(=O)CCNC(=O)c1ccc2[nH]c(C)c(C)c2c1 — lower, -22.3%
- CCOC(=O)c1ccc2[nH]c(C)c(CN3CCN(C)CC3)c(=O)c2c1 — lower, 0%
- CC1(C(=O)Nc2ccc3c(c2)OCCO3)CSCC(=O)N1CCOc1ccccc1 (configuration not stated) — lower, -1.68%
- O=C(Nc1ccc(OCCO)cc1)c1csc([C@H]2C[C@H](O)[C@@H](CO)O2)n1 — lower, -7.51%
- O=C(NCc1cccnc1)c1ccc2nc([C@@H]3O[C@H](CO)[C@H](O)[C@H](O)[C@H]3O)[nH]c2c1 — higher, 40.4%
- Nc1nc2cc(Cl)ccc2n1N — lower, 0%
- O=C(Nc1cc(S(=O)(=O)N2CCOCC2)ccc1Cl)c1cc(=O)c2ccccc2o1 — lower, 17%
- O=C(c1cc(S(=O)(=O)N2CCOCC2)ccc1Cl)N1CCOCC1 — lower, -16%
- Cc1cc(C)n2c(Nc3c(C)cccc3C)c(CCc3ccccc3)nc2n1 — lower, 18.8%
- CCN(CC)S(=O)(=O)c1cc([N+](=O)[O-])ccc1N=Nc1c(O)n(C)c2ccccc12 — lower, 3.23%
- CC(=O)c1ccc(NC(=O)Nc2ccc([N+](=O)[O-])cc2C)cc1 — lower, -18.2%
- COc1ccc(-c2ccc(Nc3ccc(S(=O)(=O)N4CCCC4)cc3)nn2)cc1OC — higher, 39.5%
- COc1ccc(-c2cc(-c3ccc(N)cc3)nc(N)c2C#N)cc1OC — lower, 23.8%
- COc1ccc(NC(=O)CCCOc2ccc(C(C)=O)cc2)cc1S(=O)(=O)N1CCCCC1 — lower, -5.42%
- CC(C)NC(=O)C1(C)CCCCCN1C(=O)c1ccc(-c2ccccc2)cc1 (configuration not stated) — lower, 15.2%
- CCOC(=O)C(=Cc1ccccc1OC)C(=O)OCC — lower, -20.5%
- CCOC(=O)C(=CNc1cccc(C)n1)C(=O)OCC — lower, -3.11%
- COC(=O)c1ccc2nc(-c3cccc(Br)c3)c(Cc3ccc(OC)cc3C)n2c1 — lower, -25.6%
- Cc1ccccc1S(=O)(=O)N1[C@@H](c2cccc(Cl)c2)C(C(=O)OC(C)(C)C)=CC[C@H]1c1ccc(Cl)cc1 — lower, 6.92%
- CCOc1ccccc1-c1nc(CN2CCC(C(=O)N3CCOCC3)CC2)c(C)o1 — lower, -15.7%
- CC(Sc1nnc(-c2cccs2)n1C1CC1)C(=O)NCC1CCCO1 (configuration not stated) — lower, 15.9%
- COc1ccccc1-c1cc2nc(NCc3cccc(Cl)c3)ccn2n1 — lower, 7.72%
- Cc1cccc(C)c1-n1nnnc1C1(C)CCC(=O)N1CCOc1ccccc1 (configuration not stated) — lower, 8.1%
- CCc1ccccc1NC(=O)CN1CCN(C(=O)c2cc(C3CC3)nn2-c2ccccc2)CC1 — lower, 13.7%
- COc1ccc(NC(=O)CN(C)C(=O)c2cc(C3CC3)nn2-c2ccccc2)cc1 — lower, -0.552%
- CC(C)OC(=O)CC(=O)CC(O)c1cccc([N+](=O)[O-])c1 (configuration not stated) — lower, -17.6%
- COc1ccc([C@@H]2[C@@H]3C(=O)N(C(C)(C)C)C(=O)[C@@H]3[C@]3(Cc4ccccc4)C(=O)N(c4cccc(Br)c4)C(=O)N23)cc1 — lower, 8.03%
- CC(C)(C)N1C(=O)[C@H]2[C@@H](c3ccc(Br)cc3)N3C(=O)N(c4cccc(Cl)c4)C(=O)[C@@]3(C)[C@H]2C1=O — lower, -1.37%
- O=C1C(Sc2cccc(F)c2)=C[C@@]2(O)CC[C@@H](O)[C@]1(Sc1cccc(F)c1)[C@H]2O — lower, 4.49%
- COC(=O)C(C)n1cnc2c(nnn2-c2ccc(F)cc2)c1=O (configuration not stated) — lower, 0%
- CCOC(=O)C(C)n1cnc2c(nnn2-c2ccc(F)cc2)c1=O (configuration not stated) — lower, -1.26%
- CCCCCCCCN1C(=O)[C@H](CC(=O)NCc2cccc3ccccc23)C[C@@]2(C(=O)OC)CCCCC=C12 — lower, 10.6%
- C#CCOCCOCCOCCNc1nc(N2CCN(C(=O)Cn3cc(CCO)nn3)CC2)nc(N2CCN(C(=O)[C@H](CCCCN)n3cc(CCCC)nn3)CC2)n1 — lower, 15.4%
- C#CCOCCOCCOCCNc1nc(N2CCN(C(=O)[C@H](C(C)C)n3cc(CCO)nn3)CC2)nc(N2CCN(C(=O)[C@H](C(C)C)n3cc(CCO)nn3)CC2)n1 — lower, 8.41%
- Cc1ccc(-c2nc3c(Cl)cc(C(F)(F)F)cn3c2Cc2cccc(Cl)c2)cc1 — higher, 50.6%
- COC(=O)c1c(NC(=O)c2c(Cl)cnn2C)sc(C)c1C — lower, 11.6%
- CCC(=O)Nc1sc(C(=O)Nc2ccccc2)c(C)c1C(=O)OC — higher, 31.4%
- COCc1cccc(-c2csc(C(O)c3ccc(F)cc3)n2)c1 (configuration not stated) — lower, 0%
- O=C(c1cccs1)N1C[C@H](n2cc(C3CC3)nn2)[C@@H](O)C[C@@H]1c1ccccc1 — lower, -2.86%
- C=CCn1c2c(c3ccccc31)CCC2 — lower, -10.5%
- CC(C)C1C(=O)N(Cc2cn(CCC3OCCO3)nn2)CCS(=O)(=O)N1Cc1ccc(-c2ccccc2C(F)(F)F)cc1 (configuration not stated) — lower, -3.14%
- O=C1[C@H]2[C@@H](c3ccc(F)cc3)N3C(=O)N(c4ccc(C(F)(F)F)cc4)C(=O)[C@@]3(Cc3ccccc3)[C@H]2C(=O)N1C1CCCCC1 — lower, -13.4%
- O=C1[C@H]2[C@@H](c3ccc(Cl)cc3)N3C(=O)N(c4cccc(F)c4)C(=O)[C@@]3(Cc3ccccc3)[C@H]2C(=O)N1C1CCCCC1 — lower, -0.596%
- OC[C@@H]1CN(Cc2cccs2)C[C@H](n2cnc3c(NC4CCCC4)ncnc32)O1 — lower, 18.9%
- CC(C)c1cccc(-c2csc(C(O)c3ccccc3)n2)c1 (configuration not stated) — lower, -27.4%
- COc1cccc(-c2sc3ccc(OC)cc3c2-c2ccc(OCCN3CCCCC3)cc2)c1 — lower, -12.2%
- COc1ccccc1-c1sc2ccccc2c1-c1ccc(Br)nc1 — lower, -14.1%
- O=C(Nc1ccc(C2CC2(Cl)Cl)cc1)c1cccc([N+](=O)[O-])c1 (configuration not stated) — lower, -14.6%
- CCc1nc2c(OCc3ccc(F)c(F)c3)cccn2c1N(C)C(=O)c1ccco1 — lower, 15.7%
- COc1ccc(C(=O)NC2=NCCS2)c(OC)c1 — lower, 5.28%
- COc1ccccc1C(=O)NCCC(=O)NC1=NCCS1 — lower, 0%
- O=C(CSc1cccc[n+]1[O-])c1ccc(Cl)cc1 — lower, -3.66%
- O=C(Cn1cc(-c2nnnn2-c2ccc(Cl)cc2)c(=O)c2ccccc21)c1ccccc1 — higher, 36.4%
- Cc1noc(C)c1C(=O)N1CCC1(C)C(=O)NS(=O)(=O)c1ccc(C#N)cc1 (configuration not stated) — lower, 13.1%
- COc1ccc(OC)c(NC(=O)c2sc3nc(C)cc(C)c3c2N)c1 — lower, 22.5%
- Cc1cccn2c(=O)c3cc(C(=O)NC4CCCCC4)sc3nc12 — lower, -12.3%
- COc1cncc(-c2cnc3sc(NCCc4ccccn4)nn23)c1 — higher, 60.8%
- Fc1ccccc1/C=N/n1c(-c2cccnc2)n[nH]c1=S — lower, -11.6%
- S=c1[nH]nc(-c2cccs2)n1/N=C/c1cn(-c2ccccc2)nc1-c1ccc(Cl)cc1 — lower, -16%
- S=c1[nH]nc(-c2ccncc2)n1/N=C/c1ccccc1Cl — higher, 38%
- Cc1ccsc1/C=N/n1c(=S)[nH]nc(C)c1=O — lower, -20.9%

For `CCCCCCCCNS(=O)(=O)CCNC1CCCCC1`, the max response, negative = inhibition was -69.1% (active).
In the case of `Cc1[nH]c2ccc(C(=O)N3CCN(C)CC3)cc2c1C`, the max response, negative = inhibition is reported as -72.7% (active).
For `O=[N+]([O-])c1cc(Cl)cc(/C=N/NC(=S)Nc2cc(S(=O)(=O)N3CCOCC3)ccc2Cl)c1O`, the max response, negative = inhibition was -50.3% (active).
In the case of `CCN(CC)S(=O)(=O)c1cc([N+](=O)[O-])ccc1NNC(=O)Nc1ccccc1`, the max response, negative = inhibition is reported as -56.2% (active).
For `COc1ccc(-c2cc(C(F)(F)F)nc(S(C)(=O)=O)n2)cc1OC`, the max response, negative = inhibition was -72.7% (active).
In the case of `CCOC(=O)C(=Cc1ccccc1)C(=O)c1ccccc1`, the max response, negative = inhibition is reported as -59.2% (active).
`CCOC(=O)C1(CC2CCCCO2)CCN(Cc2nc(-c3cccs3)oc2C)CC1` (configuration not stated) was tested, and the max response, negative = inhibition was -99% (active).
For `COc1ccc(CN2CCN(C(=O)c3cc(C4CC4)nn3-c3ccccc3)CC2)cc1F`, the max response, negative = inhibition was -50% (active).
In the case of `CC[C@@]12C(=O)N(c3ccccc3)C(=O)N1[C@H](c1ccc(Br)cc1)[C@@H]1C(=O)N(C(C)(C)C)C(=O)[C@@H]12`, the max response, negative = inhibition is reported as -54% (active).
In the case of `CCOC(=O)C(C)n1cnc2c(nnn2-c2cccc(OC)c2)c1=O` (configuration not stated), the max response, negative = inhibition is reported as -57.8% (active).
With `C#CCOCCOCCOCCNc1nc(N2CCN(C(=O)CCCCCCCCCCNC(=O)[C@H]([C@@H](C)CC)n3cc(CCCCN=C(N)N)nn3)CC2)nc(N2CCN(C(=O)CCCCCCCCCCNC(=O)[C@H](CO)n3cc(CCCSC)nn3)CC2)n1` the max response, negative = inhibition was -60.9% (active).
With `COCCCNCC(=O)Nc1sc(C)c(C)c1C(=O)OC` the max response, negative = inhibition was -52.8% (active).
In the case of `Cc1cccc(N2C(=O)N3[C@H](c4ccc(F)cc4)[C@@H]4C(=O)N(C5CCCCC5)C(=O)[C@@H]4[C@]3(Cc3ccccc3)C2=O)c1`, the max response, negative = inhibition is reported as -58.6% (active).
With `COc1ccc2sc(-c3ccccc3OC)c(-c3ccc(OCCN4CCCC4)cc3)c2c1` the max response, negative = inhibition was -83.2% (active).
In the case of `CC(C)(Oc1ccc(C2CC2(Cl)Cl)cc1)C(=O)O` (configuration not stated), the max response, negative = inhibition is reported as -111% (active).
For `O=C(NC1=NCCS1)c1ccc(Cl)s1`, the max response, negative = inhibition was -77% (active).
In the case of `O=C(C[n+]1ccc2c(c1)nnn2-c1ccccc1)c1ccc(Cl)cc1`, the max response, negative = inhibition is reported as -54.4% (active).
In the case of `COCc1cc(C)nc2sc(C(=O)NC3CCCCC3)c(N)c12`, the max response, negative = inhibition is reported as -50.5% (active).
With `Oc1ccccc1/C=N/n1c(-c2cccs2)n[nH]c1=S` the max response, negative = inhibition was -79.6% (active).
`Cc1ccc(/C=N\n2c(-c3ccccc3)n[nH]c2=S)s1` was tested, and the max response, negative = inhibition was -72.1% (active).
